The list is not random: actives were taken first. Their share in the collection is about 1.3%.
PrP UTR inh – inhibition of PrP 5' UTR reporter expression | cell-based PrP 5' UTR mRNA reporter, plate reader | inhibition, % (no concentration beside the values) | 0.35% of 340,000 active; in the data active = inhibition above about 52%
PrPC surface inh – inhibitors of human cell surface prion protein PrPC, primary screen, cell-based, TR-FRET | Major prion protein (Homo sapiens), P04156 | TR-FRET read-out | inhibition, % at 13.8 µM | 0.43% of 370,000 active | AID 720596, 2013; in the data active = inhibition above about 24%
SARS 3CLpro inh – SARS-CoV 3CLpro protease inhibitors, primary screen, biochemical, quenched FRET. Replicase polyprotein 1ab (Severe acute respiratory syndrome coronavirus), P0C6X7. recombinant SARS-CoV 3CLpro, quenched FRET peptide cleavage. inhibition, % at 6 µM. 0.14% of 290,000 active. AID 1706, 2009; in the data active = inhibition above about 12%
CCHF vOTU inh – CCHFV vOTU protease inhibitors, primary screen, biochemical, Pep-AMC substrate, fluorescence | Crimean-Congo hemorrhagic fever virus L polyprotein viral ovarian tumor (vOTU) protease … | inhibition, % at 11.5 µM | 0.55% of 370,000 active | AID 651958, 2012; in the data active = inhibition above about 30%
PrP UTR cherry – prion 5' UTR mRNA inhibition, cherry-pick retest. 48% of 1,100 active. cell-based prion protein 5' UTR reporter, plate reader. inhibition, % at 2.5 µM. shares compounds with PrP UTR inh; in the data active = inhibition above about 54%
Each line names hits and unclear results; the compound was inactive in the other large screens (follow-up assays come after a bar, where shown).

CCOC(=O)COc1cccc2c(=O)n(CC(=O)NCc3ccccc3)ccc12	none
O=S(=O)(Nc1ccc(C(F)(F)F)cc1)c1cnc[nH]1	none
COc1ccc(C2=Nn3c(nnc3-c3ccccc3OC)SC2)cc1OC1CCOC1 (stereo unspecified)	PrP UTR inh 81 (no result: SARS 3CLpro inh) | PrP UTR cherry 83
COc1ccc(C(=O)NCCCNC(=O)c2cc3ccccc3[nH]2)cc1OC	PrP UTR inh 78 | PrP UTR cherry inactive
Cc1cc(C2CCCCC2)n(O)c(=O)c1	PrP UTR inh 69 (no result: SARS 3CLpro inh) | PrP UTR cherry inactive
COc1ccc2c(c1)sc1nc(-c3ccccc3)cn12	PrP UTR inh 89 | PrP UTR cherry 89
O=C(CSc1nnc(-c2ccc(Br)cc2)o1)Nc1cccc(C(=O)O)c1	PrP UTR inh 71 | PrP UTR cherry 80
Cn1cc(/C=N/n2cnc3scc(-c4ccc(Cl)cc4)c3c2=O)c2ccccc21	PrP UTR inh 57 | PrP UTR cherry 91
Cc1cccc(N=N/C(=C\O)C(=O)c2cccs2)c1	none
CCOC(=O)c1c(-c2ccccc2)csc1NC(=O)c1ccc(S(=O)(=O)N2CC(C)OC(C)C2)cc1 (stereo unspecified)	none
CC[C@@]1(O)C(=O)OCc2c1cc1n(c2=O)Cc2cc3c(NC(=O)CN)cccc3nc2-1	PrP UTR inh 85 | PrP UTR cherry 70
Cc1ccccc1-c1nnc2n1N=C(c1ccc(O)c(O)c1)CS2	none (no result: PrP UTR inh, SARS 3CLpro inh)
Cc1c(C(=O)OCCOC(C)C)[nH]c2c1C(=O)CC(c1ccco1)C2 (stereo unspecified)	PrP UTR inh 66 (no result: PrPC surface inh, CCHF vOTU inh) | PrP UTR cherry 90
CC1(C(=O)NS(=O)(=O)c2ccc(Cl)cc2)CCN1C(=O)C1(c2ccc(Cl)cc2)CC1 (stereo unspecified)	none (no result: PrP UTR inh, SARS 3CLpro inh)
Oc1cc(Nc2cccnc2)cc2cccnc12	none (no result: SARS 3CLpro inh)
O=C(NC1CCCCC1NC(=O)c1cccs1)c1cccs1 (stereo unspecified)	none
Cc1cc(Br)ccc1NC(=S)Nc1cccc([N+](=O)[O-])c1	none
CCOC(=O)c1[nH]c2c(c1C)C(=O)CC(c1ccco1)C2 (stereo unspecified)	PrP UTR inh 61 | PrP UTR cherry 93
Cc1c(C(=O)OCc2ccccc2)[nH]c2c1C(=O)CC(c1ccco1)C2 (stereo unspecified)	PrP UTR inh 62 (no result: PrPC surface inh, CCHF vOTU inh) | PrP UTR cherry 87
Cc1cccc(/C=N/Nc2ccc3ccccc3n2)c1	PrP UTR inh 75 | PrP UTR cherry 66
CC1=NN(c2ccc(Cl)cc2)C(=O)C1C(c1ccccc1O)c1c(C)[nH]n(-c2ccc(Cl)cc2)c1=O (stereo unspecified)	none (no result: PrPC surface inh, CCHF vOTU inh)
S=C(NCc1ccco1)N1CCN(c2ccc(Cl)cc2)CC1	none
O=C(Nc1ccccc1)C12CC3CC(C1)CC(n1cnc([N+](=O)[O-])n1)(C3)C2	none
c1ccc2nc3c(nc2c1)CCCC3	none
O=C(CNS(=O)(=O)c1ccccc1Br)OCC(=O)N1CCc2ccccc21	none
COc1ccccc1C(=O)Nc1nc2ccccc2[nH]1	PrP UTR inh 92 | PrP UTR cherry 93
CCC1(OC(=O)CN)C(=O)OCc2c1cc1n(c2=O)Cc2cc3ccccc3nc2-1 (stereo unspecified)	PrP UTR inh 83 (no result: PrPC surface inh, CCHF vOTU inh) | PrP UTR cherry 88
COc1cc(SC)ccc1C(=O)Nc1nc2ccccc2[nH]1	PrP UTR inh 96 | PrP UTR cherry 98
C(=N\Nc1ccc2ccccc2n1)/c1ccc2c(c1)OCCO2	PrP UTR inh 83 | PrP UTR cherry 69
CCOC(=O)C1=CC[C@@H](c2cc3cc(OC)ccc3n2C)N(S(=O)(=O)c2ccc(C)cc2)[C@H]1C(=O)OCC	none (no result: SARS 3CLpro inh)
CCOC(=O)Cc1[nH]nc2c1C(c1ccsc1)C(C#N)=C(N)O2 (stereo unspecified)	PrP UTR inh 53 | PrP UTR cherry inactive
CN(C)S(=O)(=O)N1CCN(S(=O)(=O)N2CCOCC2)CC1	none
Cc1ccc(C(=O)Nc2cc3ccccc3oc2=O)cc1	PrP UTR inh 86 | PrP UTR cherry 86
N#Cc1ccccc1COc1ccc(/C=C/C(=O)O)cc1	none
CCOc1ccc(C2=Nn3c(nnc3-c3ccccc3OC)SC2)cc1	PrP UTR inh 69 | PrP UTR cherry 88
CCc1c2c(nc3ccc(OC(=O)N4CCC(N5CCCCC5)CC4)cc13)-c1cc3c(c(=O)n1C2)COC(=O)[C@]3(O)CC	PrP UTR inh 65 (no result: SARS 3CLpro inh) | PrP UTR cherry 74
CCCCNC(=O)/C(C#N)=C/c1ccc(C(=O)OC)cc1	none (no result: PrPC surface inh, CCHF vOTU inh)
Cc1ccc(-n2c([S-])c(C(=O)Nc3ccc(OC(F)F)cc3)[n+]3ccc(C(=O)NCCO)cc23)cc1C	PrP UTR inh 78 | PrP UTR cherry inactive
COc1ccc(S(=O)(=O)N2c3cc(Cl)ccc3Oc3nc4ccccc4nc32)cc1	PrP UTR inh 71 | PrP UTR cherry 88
CCN(CC)S(=O)(=O)c1ccc(N2CCOCC2)c(NC(=O)c2cc(-c3ccccn3)nc3ccccc23)c1	PrP UTR inh 66 | PrP UTR cherry inactive
COc1ccc(CCc2cc(OC)c(OC)c(OC)c2)cc1	PrP UTR inh 57 (no result: SARS 3CLpro inh) | PrP UTR cherry 88
O=C(c1ccc2c(c1)OCO2)N1CCC2(CC1)Oc1ccc(Cl)cc1C(=O)C21CC(c2cccnc2)=NO1 (stereo unspecified)	PrP UTR inh 53 (no result: SARS 3CLpro inh) | PrP UTR cherry inactive
O=C(NCc1nc2ccccc2[nH]1)c1ccc([N+](=O)[O-])cc1	PrP UTR inh 74 | PrP UTR cherry inactive
Cc1ccc(-c2nnc(SCC(=O)Nc3ccccc3F)o2)cc1	PrP UTR inh 89 | PrP UTR cherry 88
O=C(Oc1ccc(Br)cc1)c1cccc(S(=O)(=O)N2CCOCC2)c1	none
O=C(CSc1nnc(-c2ccccc2)o1)Nc1ccccc1F	PrP UTR inh 60 | PrP UTR cherry 59
O=C(NCCN1CCOCC1)C12CC3CC(C1)CC(c1ccccc1)(C3)C2	none
CC(=O)c1ccc(N2CCN(Cc3cc(=O)n4c(-c5ccccc5)csc4n3)CC2)cc1	none (no result: SARS 3CLpro inh)
Cc1ccc(C(=O)Nc2nc3ccccc3[nH]2)cc1	PrP UTR inh 61 | PrP UTR cherry 65
COc1ccc(C(=O)NNC(=O)c2ccccn2)cc1	none
CCCCC1CC2=C(C(=O)OC(C)(C)O2)C(c2ccc(Cl)cc2)O1 (stereo unspecified)	none (no result: PrP UTR inh, SARS 3CLpro inh)
CCOC(=O)COc1cccc2c(=O)n(CC(=O)NCc3ccc(F)cc3)ccc12	PrP UTR inh 60 | PrP UTR cherry 84
O=C(NCC1CCCO1)c1nn2c(C(F)(F)F)cc(-c3cc(Br)cs3)nc2c1Br (stereo unspecified)	none
CSc1ccccc1C(=O)Nc1nc2ccccc2[nH]1	none
Cc1c(NS(=O)(=O)c2ccc(C(=O)NCc3ccccc3)cc2)c(=O)n(-c2ccccc2)n1C	PrP UTR inh 56 | PrP UTR cherry inactive
O=C(CN1C(=O)C2(OCCCO2)c2ccccc21)NCc1ccc(F)cc1	none (no result: PrP UTR inh, SARS 3CLpro inh)
CC(C)c1ccc(NCCC(=O)c2ccc(Br)cc2)cc1	none
Cc1ccc(C(=O)Nc2cnc3ccccc3c2)cc1	PrP UTR inh 89 | PrP UTR cherry 87
Cc1cc(O)c(-c2cc(C(=O)Nc3cccnc3)[nH]n2)cc1C	none
COc1ccc(CCN2CC(C(=O)N(C)Cc3ccc4nsnc4c3)CCC2=O)cc1 (stereo unspecified)	none
